High-throughput results: PubChem, National Center for Advancing Translational Sciences (NCATS)
A selection: hits, their analogues and other compounds. The true share with any hit is near 21%.
Shiga toxin inh: Shiga toxin inhibition | AID 2315 | Vero cells, Shiga toxin protein synthesis inhibition reporter | inhibition, % at 38.7 µM | 290,000 compounds, 9.2% hits; in the data active = inhibition mostly above about 28%, no sharp cut-off; inactive = mostly below about 43%; also: 0% is about no effect
Pf growth 48h: inhibits P. falciparum growth in the first generation, 48 h; P. falciparum luciferase growth in erythrocytes, 48 h; Potency, µM (series often up to 28.7 µM), for the others: at the top dose activity change, negative = inhibition, usual class: inhibitors; 310,000 compounds, 5.9% hits; AID 504832; active = well fitted inhibition curve with a large enough effect; inconclusive = small, poorly fitted or top-dose-only effect, or another doubt; inactive = no such curve, though single readings can be large or run the other way; also: potency is read from the fitted curve at half-maximal effect; % is scaled to controls: 0 for no effect and ±100 for the full control effect
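Compounds are pin-transferred into medium, infected erythrocytes (2% hematocrit, 0.1% parasitemia final) are added, and plates sit one parasite generation at 37 C in 5% CO2. Detection reagent is then added and luminescence measured.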
NS1 function inh: blocks influenza NS1 protein function. Potency, µM (doses to about 46.1 µM), for inactives: at the highest dose activity, positive = more growth. 270,000 compounds, 0.4% hits; also: potency is read from the fitted curve at half-maximal effect; actives are rising curves; nearly all actives have a fitted effect of over 50% in size
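Recovery from NS1-induced slow growth read by OD600 in budding yeast switched to galactose assay medium (pH 6.0, -URA) at 1:100 dilution. Compound 23 nl per well; the matching strain lacking NS1 serves as control.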
SARS PLpro yeast: inhibitors of SARS-CoV papain-like protease in yeast; S. cerevisiae expressing SARS-CoV PLpro, growth rescue; Potency, µM (highest dose often 32.9 µM), inactives show top-dose activity, positive = growth rescue, actives largely listed as activators; 330,000 compounds, 0.19% hits; also: potency is read from the fitted curve at half-maximal effect; 0% is about no effect; nearly all actives have a fitted effect of over 55% in size
Pf growth 96h: P. falciparum growth inhibition at 96 hours; AID 504834; P. falciparum luciferase reporter growth, 96 h; Potency, µM (highest dose often 28.7 µM), for inactives: at the top dose activity change, negative = inhibition, actives largely listed as inhibitors; 320,000 compounds, 6.9% hits; active = well fitted inhibition curve with a large enough effect; inconclusive = small, poorly fitted or top-dose-only effect, or another doubt; inactive = no such curve, though single readings can be large or run the other way; also: potency is read from the fitted curve at half-maximal effect; % is scaled to controls: 0 for no effect and ±100 for the full control effect
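Parasite growth measured via integrated firefly luciferase reporter in P. falciparum. Infected erythrocytes at 2% hematocrit, 0.05% parasitemia final were treated 96 hours at 37 C under 5% CO2, and luminescence was read.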
CHX counter: affects cycloheximide protein synthesis inhibition readout, counter-screen; cell reporter, cycloheximide protein synthesis inhibition counterscreen; max response, %; 300,000 compounds, 12% hits; AID 2314; in the data active = max response mostly above about 13%, no sharp cut-off; inactive = mostly below about 14%; also: read at 38.3 µM for the half of the compounds with a filed dose; 0% is about no effect
An asterisk follows results filed as active; ? = inconclusive; nt = no result given; [ ] = another dose, or the depositor's remark. Unless noted, calls follow the shape of the full dose curve.

SMILES | Shiga toxin inh | Pf growth 48h | NS1 function inh | SARS PLpro yeast | Pf growth 96h | CHX counter
O=C(CSc1nccc(=O)[nH]1)Nc1ccc2c(c1)OCCO2 | 154.6* | 277.1% | nt | 1.3% | 126.4% | 41.6*
O=C(NCc1ccccc1)c1ccc(Cl)c(S(=O)(=O)N2CCCC2)c1 | nt | nt | nt | 4.1% | nt | nt
CCCCCSc1cc(OC)c(CCN(C)C)cc1OC | 4.0 | ? | 9.1% | 2.0% | 11.7µM* | 19.5*
COc1ccc(CN(C(=O)c2cc3ccccc3oc2=O)C2CCS(=O)(=O)C2)cc1 (stereo unspecified) | 61.9* | -11.0% | -4.1% | 3.5% | 17.0% | 32.0*
Cc1ccc(OCC(O)CN2CCc3ccccc3C2)c(C)c1 (stereo unspecified) | -11.3 | 11.9% | -2.5% | 1.2% | -15.1% | -13.7
Cc1ccsc1C(=O)NN=C1CCCCCC1 | 95.7* | 7.3% | -10.9% | -3.8% | ? | 51.4*
COc1cccc(/C(C)=N/NC(=O)c2cc(-c3cccnc3)nc3ccccc23)c1 | -10.4 | ? | -3.9% | 18.1% | ? | 0.9
Cc1ccc(S(=O)(=O)N2CCCCC2)cc1C(=O)NCCN1CCOCC1 | nt | 16.6% | nt | 6.5% | -6.7% | nt
Cc1cc(C(=O)NC2CCCc3c2cnn3-c2cccc(C)c2C)no1 (stereo unspecified) | 46.2* | -12.6% | -21.9% | -6.9% | ? | 26.8*
Cc1cc(C(=O)CSc2nnc(-c3ccco3)o2)c(C)n1Cc1ccco1 | 96.3* | -11.2% | 1.5% | -3.7% | ? | 30.7*
O=C1NC(c2ccc3c(c2)OCO3)Nc2ccccc21 (stereo unspecified) | -12.4 | 37.7% | 8.1% | 1.6% | ? | -2.0
COc1ccc(CCNC(=O)c2cc3c(=O)n4cccc(C)c4nc3n(CCCN3CCOCC3)c2=N)cc1 | -3.5 | ? | 3.4% | 3.7% | ? | -3.1
CC(Sc1nnnn1C)C(=O)Nc1ccc(Oc2ccccc2)cc1 (stereo unspecified) | 20.1 | 12.0% | -28.2% | -12.7% | 20.4% | 6.3
O=C(OCc1ccccc1)c1cccc(-c2nnc(-c3ccccc3)o2)c1 | 5.6 | 69.5% | ? | -3.8% | 244.8% | -4.7
Cc1c(Cl)cccc1NC(=S)N1CCCN(Cc2ccccc2F)C1 | -4.9 | ? | nt | -3.3% | ? | -0.9
Cc1cc(-c2ccc(N3CCOCC3)cc2)nc2ccccc12 | 27.6* | 201.7% | 6.0% | 17.9% | 190.0% | 30.4*
Nc1nc(Nc2ccccc2)nc(C(F)(F)F)n1 | 47.3 | 40.4% | -38.4% | -0.4% | 7.38µM* | 30.0*
COc1ccccc1NC(=S)N(CCN1CCOCC1)Cc1ccccc1F | -6.3 | 0.0% | -3.8% | -0.1% | 21.5% | -2.1
CCOc1cccc(/C=N/NC(=O)c2cccnc2)c1O | 32.6 | ? | -16.7% | 0.1% | ? | 21.2*
CCn1nc(C)cc1-c1nnc(Sc2ncc([N+](=O)[O-])s2)n1C | -8.3 | 8.2%[0.00184 µM] | -84.4% | -9.8% | 0.4% | -3.5
COc1ccc(CCNC(=O)CCC(=O)Nc2nnc(C(C)C)s2)cc1OC | -6.8 | -7.9% | -8.9% | 1.3% | 17.3% | -2.5
CC1=NN(c2ccccc2)C(=O)/C1=C/C=C/c1ccc(N(C)C)cc1 | -5.2 | ? | nt | -0.6% | ? | 1.6
Cn1cc(S(=O)(=O)NC2CCCCC2)c(=O)n(C)c1=O | nt | 10.4% | nt | -3.6% | 7.2% | nt
CCOc1cc(/C=N/NC(=O)c2cccnc2)ccc1O | 41.9 | 47.6% | 11.2% | -0.1% | 117.0% | 9.0
COc1ccc(C(=O)Nn2c(CCC(=O)O)ccc2-c2ccc(C)cc2)cc1OC | -14.5 | -14.5% | 1.0% | 0.7% | 20.0% | 6.5
SMILES | Shiga toxin inh | Pf growth 48h | NS1 function inh | SARS PLpro yeast | Pf growth 96h | CHX counter
O=C(c1cccc(F)c1)N1CCC(c2nc3ccccc3s2)CC1 | -3.6 | -12.2% | nt | -5.4% | 4.15µM* | 21.3
Cc1ccc(N=Nc2ccc(C)cc2NC(=O)Nc2ccccc2F)cc1 | 33.8 | ? | -4.8% | -2.4% | ? | 46.2*
Cc1ccc(C(=O)c2cc([N+](=O)[O-])ccc2N2CC(C)OC(C)C2)cc1 (stereo unspecified) | -13.7 | 9.28µM* | -0.7% | -3.2% | ? | -8.5
O=C(Nc1ccc(N2CCCCC2)cc1)c1ccccn1 | -21.3 | -28.4% | nt | -3.8% | 23.3% | -7.8
Cc1ccc(S(=O)(=O)N(C)c2cccc3cccnc23)cc1 | -5.0 | nt | nt | nt | nt | -0.6
CC1=NN(c2ccccc2)C(=O)/C1=C\c1cc(C)n(C)c1C | 48.6* | ? | -4.0% | 3.6% | 9.28µM* | 28.8*
CCNc1nc(Cl)nc(NC2CCCCC2)n1 | nt | 44.4% | -13.0% | 1.2% | 44.0% | 21.3*
O=C(/C=C/c1ccc(Cl)cc1)Nc1ccccc1N1CCOCC1 | 10.9 | 33.9% | -32.4% | -5.5% | 14.7µM* | 0.5
Cc1ccccc1C(=O)N1CCN(C(c2ccccc2)c2ccccc2)CC1 | -6.2 | 10.4µM* | -4.9% | -3.9% | 5.86µM* | -1.7
COCCn1c(SCC(=O)N(C)c2c(N)n(Cc3ccccc3)c(=O)[nH]c2=O)nnc1-c1cccc(C)c1 | nt | -3.1% | nt | 0.8% | 3.7% | nt
CCc1ccc(N(CC(=O)NCC2CCCO2)C(=O)CCC(=O)Nc2nccs2)cc1 (stereo unspecified) | -6.0 | ? | 1.0% | 2.9% | -13.5% | -3.9
Cc1ccc(C)c(OCC(=O)Nc2cccc(C(=O)O)c2)c1C | 46.3 | 74.8% | 0.7% | -5.7% | nt | 41.0*
COc1cccc(C(=O)COc2ccc(NC(=O)c3ccccc3)cc2)c1 | 37.3 | -4.0% | 4.5% | -6.7% | ? | 16.1*
CC(=O)c1ccc(NS(=O)(=O)c2ccc(N/C=C/C(=O)c3ccc(F)cc3)cc2)cc1 | 81.4* | ? | -40.5% | 0.4% | ? | 53.2*
Cc1ccc(N2C(=O)NC(NS(=O)(=O)c3ccccc3)(C(F)(F)F)C2=O)cc1C (stereo unspecified) | -10.3 | 1.9% | ? | 3.3% | ? | 1.6
COc1cccc(NC(=S)NNC(=O)C(C)n2nc(C)c([N+](=O)[O-])c2C)c1 (stereo unspecified) | -1.2 | 44.9% | 13.9% | 0.3% | ? | 1.7
CN(C)S(=O)(=O)c1cccc(NC(=S)N/N=C/c2ccc(O)c(O)c2O)c1 | 23.2 | 4.2% | 17.6% | 11.3% | 10.4% | 13.4
CN(C)C(CNC(=S)Nc1cccc(Cl)c1)c1ccccc1 (stereo unspecified) | -2.0 | ? | nt | -8.0% | ? | -4.7
Cc1ccc2[nH]c(C(=O)O)c(NC(=O)CN3CCN(c4cccc(C)c4C)CC3)c2c1 | -6.5 | 0.0% | -6.0% | -1.1% | 4.65µM* | -8.2
CC(NC(=S)Nc1ccc(Cl)cc1Cl)C(c1cccs1)N1CCCC1 (stereo unspecified) | 9.0 | ? | 11.8% | -0.7% | 11.7µM* | -1.0
